Experimental data: PubChem BioAssay AID624319 (Sanford-Burnham Center for Chemical Genomics, 2012)
Screen size: about 1,400 compounds; about 210 (15%) were called active. Rule as the data show it: active = inhibition mostly above about 39% (no sharp cut-off); inactive = mostly below about 34%. Only a sample is shown.

Biological target: Sentrin-specific protease 8 (Homo sapiens) (UniProt Q96LD8)
Assay: retest of SENP8 deneddylase blockers – biochemical, Nedd8 protein substrate, single concentration, confirmation (AID 624319)
Conditions: purified SENP8, Nedd8-AMC/pro-Nedd8 cleavage fluorescence, 30 min; at 25 µM; hits give high values

Sequence of Sentrin-specific protease 8 (Homo sapiens) (Q96LD8 whole entry, looked up): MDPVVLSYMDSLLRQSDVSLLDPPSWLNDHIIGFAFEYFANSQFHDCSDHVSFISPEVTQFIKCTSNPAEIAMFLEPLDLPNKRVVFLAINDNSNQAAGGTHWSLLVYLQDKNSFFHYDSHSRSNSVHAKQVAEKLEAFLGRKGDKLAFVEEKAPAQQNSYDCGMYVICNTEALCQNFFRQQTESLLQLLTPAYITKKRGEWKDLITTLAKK

| SMILES | inhibition |
| --- | --- |
| CN1CCc2ccccc2C1Cc1ccccc1NC(=O)c1sc2ccccc2c1Cl (stereo not drawn) | 0.2% (inactive) |
| CCN1CCC2(CC1)N=C(c1ccc(F)cc1)C(=S)N2C(=O)c1ccc(C)cc1 | 54.5% (active) |
| Cc1cc(C)c(/C=C2\C(=O)Nc3ccccc32)[nH]1 | 11.5% (inactive) |
| COc1ccc(-c2nnco2)cc1OC | 14.3% (inactive) |
| CCCC1CCC(=NNC(=S)NCCc2ccccc2)CC1 (stereo not drawn) | 5.71% (inactive) |
| Nn1cnnc1N/N=C/c1cc([N+](=O)[O-])c(Cl)cc1Cl | 16.6% (inactive) |
| Cc1nc(SCC(=O)c2ccccc2)c([N+](=O)[O-])[nH]1 | 10.2% (inactive) |
| O=[N+]([O-])c1ccccc1NCc1ccccc1Cl | 20.6% (inactive) |
| Cc1ccccc1NCC(=O)N/N=C\c1ccc([N+](=O)[O-])s1 | 31.1% (inactive) |
| CCOc1ccc(NCCC(=O)c2ccc3c(c2)OCO3)cc1 | 23.6% (inactive) |
| O=C(COc1ccccc1)N1CCc2ccccc2C1 | 44.4% (active) |
| O=C1Nc2ccc([N+](=O)[O-])cc2C1=Nc1cccc(CO)c1 | 76.8% (active) |
| Cc1cccc(OCC(=O)NC(=S)Nc2ccccc2N2CCOCC2)c1 | 13% (inactive) |
| Cc1ccc(C(=O)N/N=C\c2cc(Br)c(Br)o2)cn1 | 6.43% (inactive) |
| CC1(C)Cc2cccc(OCC(=O)Nc3nccs3)c2O1 | 2.41% (inactive) |
| CC(C)CC(=O)N=C1SC2CS(=O)(=O)CC2N1CCc1ccccc1 (stereo not drawn) | -0.28% (inactive) |
| COc1ccc(S(=O)(=O)Nc2ccc3cn[nH]c3c2)cc1[N+](=O)[O-] | 14.1% (inactive) |
| CC1(C)C2CCC1(C)C(OC(=O)c1ccc(O)cc1)C2 (stereo not drawn) | 18.1% (inactive) |
| O=C(Nc1ccc(C(=O)O)c(O)c1)c1ccccc1 | 0.26% (inactive) |
| Oc1ccc(N=Cc2sc3ccccc3c2Cl)cc1 | 11.3% (inactive) |
| c1coc(-c2nc3nc4ccccc4n3nc2-c2ccco2)c1 | 20.6% (inactive) |
| CCC(C)[C@H](NC(=O)N1c2ccccc2NC(=O)[C@@H]1C(C)C)C(=O)N[C@@H](Cc1ccccc1)C(=O)O (stereo partly drawn) | 7.29% (inactive) |
| CCOCCCn1c(NN)nc2ccccc2c1=O | 0.12% (inactive) |
| CC(=O)N1CCN(S(=O)(=O)c2cccc(C(=O)NC3CCC(C)CC3)c2)CC1 (stereo not drawn) | 3.29% (inactive) |
| COC(=O)CCCC1=CC2=CC(=O)C(C)(OC(=O)c3cccs3)C(=O)C2=CN1CC(C)C (stereo not drawn) | 52.7% (active) |
| COc1ccc(-c2[nH][nH]c(=O)c2NC(=O)c2ccc([N+](=O)[O-])cc2)cc1 | 34.5% (inactive) |

| SMILES | inhibition |
| --- | --- |
| O=C(COC(=O)c1ccc([N+](=O)[O-])o1)NC12CC3CC(CC(C3)C1)C2 | 81.4% (active) |
| CCc1cccc(C)c1NC(=O)COC(=O)CC1CCCC1 | 29.1% (inactive) |
| O=C(NC(=S)N1CCCCC1c1cccnc1)c1ccccc1 (stereo not drawn) | 8.53% (inactive) |
| CCOC(=O)C(CC)Sc1ncnc2c1nnn2-c1ccc(F)cc1 (stereo not drawn) | 14.5% (inactive) |
| O=C(c1cccc(F)c1)N1CCN(c2ccc([N+](=O)[O-])c3cccnc23)CC1 | 16.9% (inactive) |
| CC(C)[C@H](NC(=O)N1CC(=O)Nc2ccccc21)C(=O)N[C@@H](Cc1c[nH]c2ccccc12)C(=O)O | 15% (inactive) |
| CN(c1ccc(C(=O)N2CCc3ccccc3C2)cc1)S(C)(=O)=O | 42.8% (active) |
| CCCCNCCS(=O)(=O)NCc1ccccc1 | 26.8% (inactive) |
| COC(=O)Cn1c2ccc(C)cc2c2nc(C)sc21 | 14.2% (inactive) |
| CN1C(=O)/C(=C/C=C2\SCCN2C)OC1=S | 29.4% (inactive) |
| CCN=C1SC(CC(=O)Nc2ccc(C)cc2)C(=O)N1CC (stereo not drawn) | 12.9% (inactive) |
| Cc1sc2ccccc2c1CNC[C@H]1O[C@@H](n2ccc(=O)[nH]c2=O)[C@H](O)[C@@H]1O | 8.62% (inactive) |
| Cc1cc([N+](=O)[O-])c(NC2CCCCC2)c([N+](=O)[O-])c1 | 11% (inactive) |
| Cc1cc(C)nc(N/N=C/c2ccc([N+](=O)[O-])o2)n1 | 22.3% (inactive) |
| CCc1ccccc1NC1c2ccccc2C(=O)N1c1cccnc1 (stereo not drawn) | 12.2% (inactive) |
| O=C(c1ccccc1)N1CCN(c2ccc([N+](=O)[O-])c(NCc3ccco3)c2)CC1 | 14.3% (inactive) |
| CCOC(=O)C1CCCN(C(=O)c2ccc(C)c(F)c2)CC1 (stereo not drawn) | 10.1% (inactive) |
| CC/C(=N/Nc1ccccc1)c1cnnc(SC)n1 | 16.1% (inactive) |
| O=C(Nc1cc2c3c(c1)C1CCCC1CN3CC1CCCC21)c1ccc([N+](=O)[O-])cc1 (stereo not drawn) | 24.6% (inactive) |
| CCOc1ccc(C(c2c(C)[nH][nH]c2=O)c2c(C)[nH][nH]c2=O)cc1OCC | 2.47% (inactive) |
| O=C(Cc1ccccc1)NC(=S)Nc1ccc(N2CCCCC2)cc1 | 11.4% (inactive) |
| O=c1[nH]n2c(=O)c3c([nH]c2c1N=Nc1ccccc1)CCC3 | 25.4% (inactive) |
| NN=C(NN=Cc1ccccc1)c1ccccc1 | 43.8% (active) |
| O=[N+]([O-])c1ccc(C=Nc2ccc(Cl)cc2Cl)s1 | 14.4% (inactive) |
| CC(C)Cc1nnc(NC(=O)CCC(=O)Nc2ccc3cn[nH]c3c2)s1 | 2.31% (inactive) |
| CCc1ccccc1NC(=O)[C@@H]1CCC(=O)N1C1OC(=O)c2c1ccc(OC)c2OC (stereo partly drawn) | 13.7% (inactive) |

| SMILES | inhibition |
| --- | --- |
| Cc1ccc(NS(=O)(=O)c2ccc(N/N=C/c3ccccc3OCC(=O)O)c([N+](=O)[O-])c2)c(C)c1 | 29.4% (inactive) |
| CCCCCCCCCCCCCCCC(=O)OC/C=C(C)/C=C/C=C(C)/C=C/C1=C(C)CCCC1(C)C | 4.1% (inactive) |
| CCN(CC)C(=O)CCC(=O)Nc1ccc(C(=O)OC)cc1 | 8% (inactive) |
| CCOC(=O)/C(=N\Nc1ccccc1[N+](=O)[O-])c1csc(Nc2ccccc2)n1 | 15% (inactive) |
| O=P(O)(CP(=O)(c1ccccc1)c1ccccc1)c1ccccc1O | 13.6% (inactive) |
| COc1cccc(N(CC(=O)NCCSc2ccccn2)S(C)(=O)=O)c1 | 3.26% (inactive) |
| O=C(NCCCN1CCN(c2ccc(F)cc2)CC1)Nc1ccc([N+](=O)[O-])cc1 | 31.9% (inactive) |
| CCc1ccc(-c2nnn(Cc3nn[nH]n3)n2)cc1 | 10.7% (inactive) |
| Cc1[nH][nH]c(=O)c1C(c1ccc(-c2ccc(Cl)cc2)o1)c1c(C)[nH][nH]c1=O | 49.8% (active) |
| O=C(OCC(=O)N1CCN(c2ccccc2)CC1)c1ccc([N+](=O)[O-])s1 | 57% (active) |
| Nc1ccc2nc3c(=O)[nH]c(=S)[nH]c3nc2c1 | 26.8% (inactive) |
| COc1ccc(Br)cc1/C=N/Nc1ccc(S(=O)(=O)Nc2ccccc2C(=O)O)cc1[N+](=O)[O-] | 21.5% (inactive) |
| CN1CCN(S(=O)(=O)c2ccc(N3CCN(c4ccccc4O)CC3)c([N+](=O)[O-])c2)CC1 | 29.3% (inactive) |
| COc1cc(C(=S)N2CCOCC2)cc(OC)c1OC(=O)c1cc([N+](=O)[O-])cc([N+](=O)[O-])c1 | 26.8% (inactive) |
| Cc1ccc(C(=O)c2ccc(N3CCN(C)CC3)c([N+](=O)[O-])c2)cc1 | 14.5% (inactive) |
| Cc1ccc(C(=O)N/C(=C/c2ccc(-c3cccc([N+](=O)[O-])c3)o2)C(=O)NCCCN(C)C)cc1 | 17.4% (inactive) |
| Cn1c2ccc(F)cc2c2nnc(NN)nc21 | -8.09% (inactive) |
| CCOC(=O)c1ccc(N2C(=O)CC(N(C)Cc3ccccc3)C2=O)cc1 (stereo not drawn) | 18.6% (inactive) |
| COC(=O)C1=C(C(=O)c2ccc(C)cc2)C(c2ccccc2)n2nnnc2N1 (stereo not drawn) | 18.1% (inactive) |
| COc1ccc(C(=O)c2c3ccc([N+](=O)[O-])cc3[n+]([O-])n2CCCN)cc1 | 70.5% (active) |
| O=[N+]([O-])c1ccc(N2CCSCC2)cc1O | 22.9% (inactive) |
| CCOc1cc(NC(=O)c2ccccc2C(=O)O)c(OCC)cc1NC(=O)c1ccccc1F | -3.99% (inactive) |
| O=c1[nH]c2ccccc2s1 | 1.69% (inactive) |
| CCOC(=O)CNC(=O)N1c2ccccc2Sc2ccccc21 | 16.6% (inactive) |
| CC1CCN(c2ccc([N+](=O)[O-])c(SCCO)c2)CC1 | 19.1% (inactive) |
| O=C1CC(c2ccccc2)=NN1c1ccc([N+](=O)[O-])cc1 | 46.5% (active) |
